Molecules are shown by their SMILES. The campaign covered roughly 2,100 compounds. About 770 (37%) were called active.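 The calls were made as follows: active = by-eye trace score of 1 for enhancers or -1 for inhibitors, so actives lie on both sides (some results past the limit were not filed as active); inactive = score 0, or 3 fluorescent, or 4 baseline rise.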 Some of the results follow.

110 compounds from PubChem BioAssay AID623911 (Vanderbilt High Throughput Screening Facility, 2012) can be followed below.

In this assay the target is G protein-activated inward rectifier potassium channel 2 (Homo sapiens) + G protein-activated inward rectifier potassium channel 1 (Homo sapiens) (UniProt P48051+P48549). Briefly: GIRK1/2 thallium flux modulators, retest, confirmation, cell-based, HEK293 rmGlu8/hGIRK1/2, FluoZin-2 (AID 623911). Particulars: HEK293 rmGlu8/hGIRK1/2, thallium flux FluoZin-2; actives lie on both sides; glutamate co-added at its EC20 level.
Sequence of G protein-activated inward rectifier potassium channel 2 (Homo sapiens) + G protein-activated inward rectifier potassium channel 1 (Homo sapiens) (P48051 whole entry, looked up): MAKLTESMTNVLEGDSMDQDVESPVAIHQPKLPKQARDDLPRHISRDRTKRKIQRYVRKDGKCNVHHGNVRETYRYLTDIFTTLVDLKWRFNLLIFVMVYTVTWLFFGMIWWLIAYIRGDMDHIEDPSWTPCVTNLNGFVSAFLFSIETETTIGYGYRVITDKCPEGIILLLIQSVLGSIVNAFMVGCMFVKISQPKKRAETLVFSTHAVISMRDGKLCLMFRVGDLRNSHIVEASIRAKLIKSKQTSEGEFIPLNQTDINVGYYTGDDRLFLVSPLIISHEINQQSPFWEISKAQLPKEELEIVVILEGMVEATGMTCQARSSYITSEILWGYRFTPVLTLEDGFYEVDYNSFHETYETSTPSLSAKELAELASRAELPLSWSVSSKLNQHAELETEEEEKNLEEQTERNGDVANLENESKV
Sequence of G protein-activated inward rectifier potassium channel 2 (Homo sapiens) + G protein-activated inward rectifier potassium channel 1 (Homo sapiens) (P48549 whole entry, looked up): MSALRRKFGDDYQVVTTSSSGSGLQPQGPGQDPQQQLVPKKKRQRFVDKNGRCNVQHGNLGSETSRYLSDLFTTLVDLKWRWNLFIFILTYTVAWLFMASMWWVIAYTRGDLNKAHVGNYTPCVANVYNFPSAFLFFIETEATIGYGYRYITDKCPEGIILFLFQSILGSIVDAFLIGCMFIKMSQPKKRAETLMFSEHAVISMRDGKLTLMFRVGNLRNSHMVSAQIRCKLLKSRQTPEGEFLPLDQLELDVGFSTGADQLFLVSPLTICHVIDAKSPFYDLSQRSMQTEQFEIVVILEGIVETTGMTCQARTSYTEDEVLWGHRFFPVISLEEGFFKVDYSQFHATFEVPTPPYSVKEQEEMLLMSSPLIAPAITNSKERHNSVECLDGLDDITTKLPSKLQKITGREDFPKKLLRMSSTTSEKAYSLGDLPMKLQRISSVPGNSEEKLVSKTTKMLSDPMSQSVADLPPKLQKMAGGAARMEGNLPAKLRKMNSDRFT
For the compound `O=C(c1cc2nc(-c3ccccc3)cc(-c3ccccc3)n2n1)N1CCN(C(=O)c2ccco2)CC1`, the manual score was 0 (inactive).

Regarding `O=C(NC(Nc1nc2ccc([N+](=O)[O-])cc2s1)(C(F)(F)F)C(F)(F)F)c1ccccc1`, the manual score is 1 (active).

In the case of `COCC(=O)/C=C1\Sc2ccccc2N1C`, the manual score was 0 (inactive).

Take `Clc1cccc(CSc2nc3ccncc3[nH]2)c1`: the manual score was 1 (active).

`Cc1ccccc1OCC(=O)NNC(=S)NC(=O)c1ccco1`: the manual score is 1 (active).

In the case of `CC(C)NC(=O)c1nc2ccccc2s1`, the manual score is 0 (inactive).

`O=C(COc1ccc(Cl)cc1Cl)Nc1ccccn1`: the manual score is 0 (inactive).

Regarding `COc1ccc(-n2c(=S)[nH]c3ccccc32)cc1`, the manual score was 0 (inactive).

With `CC(Sc1nnnn1C)C(=O)Nc1ccc(Oc2ccccc2)cc1` (stereo not given), the manual score is 1 (active).

On to `Fc1ccc(NC(=S)NCc2ccccc2Cl)cc1`, for which the manual score is 1 (active).

Regarding `Cc1cc2nc(CCN(C(=S)NCC(C)C)C3CCCC3)[nH]c2cc1C`, the manual score is 0 (inactive).

`N#Cc1c(N)nc(SCc2ccccc2)c(C#N)c1-c1ccco1`: the manual score was 0 (inactive).

In the case of `Cc1cccn2c(=O)c3cc(C#N)c(=NC(=O)c4cccnc4)n(CC4CCCO4)c3nc12` (stereo not given), the manual score was 3 (inactive).

With `CCC(=O)n1nc(-c2cccnc2)nc1NCc1ccc(OC)cc1`, the manual score was 0 (inactive).

Take `COc1cc(/C=C(/C#N)c2ccc(F)cc2)ccc1OCc1ccc(C(=O)O)o1`: the manual score is 0 (inactive).

With `Cc1ccc(/C=N/Nc2nc(Cl)c(Cl)cc2Cl)s1`, the manual score is 0 (inactive).

With `O=C(c1ccccc1Oc1ccccc1)N1CCN(c2ccccc2)CC1`, the manual score was -1 (active).

Take `CN(CC(=O)Nn1cnnc1)S(=O)(=O)c1ccc(Br)cc1`: the manual score is 0 (inactive).

With `Cc1ccc(C)c2[nH]c(=O)c(CN(CCN3CCCC3)C(=O)Nc3ccc(F)cc3)cc12`, the manual score is -1 (active).

`COC(=O)c1onc(C(=O)c2ccccc2)c1C(=O)OC`: the manual score was -1 (active).

Regarding `Nc1sccc1C(=O)c1ccccc1`, the manual score is 0 (inactive).

`CCCc1ccc(C(=O)N2CCN(c3ccccc3OCC)CC2)cc1`: the manual score was -1 (active).

As to `FC(F)(F)c1ccc2nnc(-c3c(Cl)cccc3Cl)n2c1`, the manual score is 0 (inactive).

For `Clc1ccc2c(c1)-c1nnc(Br)n1-c1ccccc1S2`, the manual score is -1 (active).

As for `O=C(Nc1nnc(-c2ccc3c(c2)CCCC3)o1)C1COc2ccccc2O1` (stereo not given), the manual score was 1 (active).

For the compound `COc1ccc(/C=C/C(=O)N2CCN(S(=O)(=O)/C=C/c3ccccc3)CC2)cc1OC`, the manual score was 0 (inactive).

With `O=C(c1ccccc1CCc1ccccc1)N1CCN(c2ccccn2)CC1`, the manual score was -1 (active).

For `CCN(CC)c1ccc(NC(=O)c2nc3nc(C)cc(C(F)F)n3n2)cc1`, the manual score was 0 (inactive).

On to `CN=C1SC(C(=O)O)CC(=O)N1C` (stereo not given), for which the manual score is 0 (inactive).

For the compound `CCOC(=O)N1CCC(n2c(=S)[nH]c3ccccc3c2=O)CC1`, the manual score is 0 (inactive).

On to `CC(c1ccc(Cl)cc1)n1c(-c2ccc3ccccc3n2)n[nH]c1=S` (stereo not given), for which the manual score was 1 (active).

As for `O=C(NC(=S)Nc1cccc(Cl)c1N1CCCC1)c1ccc(-c2cccc([N+](=O)[O-])c2)o1`, the manual score was 0 (inactive).

Turning to `COc1ccccc1OCC(O)Cn1c(=N)n(Cc2ccccc2)c2ccccc21` (stereo not given), the manual score is -1 (active).

Consider `C=CCn1c(=S)[nH]c2nc3c(cc2c1=O)CCCC3`, for which the manual score was 1 (active).

As for `O=c1c2c3c(sc2nc2n1CCCCC2)CCCCC3`, the manual score was 0 (inactive).

Regarding `Cc1ccc(-c2nnc(SCC(=O)Nc3ccc4c(c3)OCCO4)n2N)cc1`, the manual score was 0 (inactive).

Take `Cc1onc(-c2ccccc2)c1C(=O)NNC(=S)NC(=O)c1ccc(Br)cc1`: the manual score is 1 (active).

On to `COc1ccc(-c2c(S(=O)(=O)c3ccccc3)cnn2-c2ccccc2)cc1`, for which the manual score is -1 (active).

With `CCN(CC)c1nc(C)nc2c1cnn2CCc1ccccc1`, the manual score is 0 (inactive).

For `CC(C)n1c(NCc2c[nH]c3ccccc23)nc2ccccc21`, the manual score was -1 (active).

Consider `CCOc1ccc(NC(=O)CCC(=O)c2ccc(-c3ccccc3)cc2)cc1`, for which the manual score is 0 (inactive).

As for `CN1C=CC2=C(C#N)C(N)C(C#N)(C#N)[C@H](c3ccccc3)[C@H]2C1` (stereo not given in full), the manual score is 1.5 (inactive).

Regarding `Cc1c(C(=O)O)[nH]c2c1C(=O)CC(c1ccc(Cl)cc1)C2` (stereo not given), the manual score is 0 (inactive).

For `CCOC(=O)N1CCN(C(=O)CSc2nc3c(c(=O)n2-c2ccccc2OC)SCC3)CC1`, the manual score is 0 (inactive).

Consider `Cc1occc1C(=O)Nc1cccc(C(F)(F)F)c1`, for which the manual score was 0 (inactive).

Turning to `CC(C)C(=O)Nc1cccc(NC(=O)c2cc3ccccc3o2)c1`, the manual score was 0 (inactive).

With `Cc1ccccc1C(=O)NC(=S)Nc1ccc(Oc2ccc(Cl)cc2)cc1`, the manual score is 0 (inactive).

For `COCCNC(=O)CN1C(=O)CSc2ncccc21`, the manual score was 1 (active).

On to `CCN(CC)c1ccc2cc(C=O)c(=O)oc2c1`, for which the manual score is 3 (inactive).

Regarding `COc1cccc(NC(=O)CSc2nnc(-c3ccoc3C)n2-c2ccccc2)c1`, the manual score was -0.5 (inactive).

With `CC(C)N(C(=O)CSc1ncnc2sc(-c3ccccc3)cc12)C(C)C`, the manual score is 0 (inactive).

Regarding `CN(c1ccccc1C(=O)Nc1ccccc1C(=O)NCc1ccco1)S(C)(=O)=O`, the manual score is 0 (inactive).

Regarding `CCOC(=O)c1c(C)[nH]c2c1cc(O)c1ccccc12`, the manual score was 0 (inactive).

Turning to `CCn1cc(C(=O)N2CC=C(c3ccccc3)CC2)c(=O)c2ccc(C)nc21`, the manual score was 0 (inactive).

Turning to `CC(C)(C)NC(=O)C(=O)NNC(=O)COc1ccc(Br)cc1`, the manual score is 1 (active).

Consider `CCCn1c(=N)n(CCOc2ccc(OC)cc2)c2ccccc21`, for which the manual score was -1 (active).

On to `Cn1c(=O)cc(OCCCC(=O)NCc2ccc3c(c2)OCO3)c2ccccc21`, for which the manual score is 0 (inactive).

Take `CCc1ccc2nc(NC(=O)c3cc(C)on3)sc2c1`: the manual score is 1 (active).

In the case of `CC(/C=N/n1c(C2CCCCC2)n[nH]c1=S)=C\c1ccccc1`, the manual score is 0 (inactive).

`CN1C(=O)NC(c2ccccc2)C2=C1CN(Cc1ccccc1)C2=O` (stereo not given): the manual score was 0 (inactive).

On to `O=C(NC(=S)NNC(=O)c1cccs1)c1ccc(Br)o1`, for which the manual score was 1 (active).

Turning to `Cc1cccc(CSc2cccc3cccnc23)c1`, the manual score is 0 (inactive).

`Cc1ccc(-n2ncc3c(SCc4ccccc4)ncnc32)cc1`: the manual score is 1 (active).

In the case of `Cc1ccccc1CNS(=O)(=O)c1ccc2c(c1)OCCO2`, the manual score is -1 (active).

In the case of `O=C(NC(=S)Nc1ccc(N2CCOCC2)cc1)c1cccc(Cl)c1`, the manual score is 0.5 (inactive).

`CC(C)Oc1cccc(C(=O)NC(=S)Nc2ccccc2)c1`: the manual score is 0 (inactive).

Take `COC(=O)c1c(NC(=S)NC(=O)c2ccco2)sc2c1CCCC2`: the manual score is 0 (inactive).

On to `CC1(C)Cc2ccccc2C(/C(=N\Nc2cccc(Cl)c2)C(N)=O)=N1`, for which the manual score was 0 (inactive).

For the compound `Cc1ncoc1C(=O)Nc1ccc(Oc2ccccc2)cc1`, the manual score was 0.5 (inactive).

For `COC(=O)c1ccc(CSc2nnc(Nc3ccccc3OC)s2)o1`, the manual score was 0 (inactive).

Consider `COc1ccc(-c2nnc(NC(=O)c3ccc(S(=O)(=O)N4CCCc5ccccc54)cc3)o2)cc1`, for which the manual score was 0 (inactive).

On to `CN(C)CCNc1ncnc2c1cnn2-c1ccc(Cl)cc1`, for which the manual score is 0 (inactive).

As to `CC(C)CCn1c(CN2CCN(Cc3ccccc3)CC2)nc2c1c(=O)[nH]c(=O)n2C`, the manual score was -1 (active).

Take `Cc1cc(NC(=O)c2ccco2)ccc1NC(=O)Cc1cccs1`: the manual score is 0 (inactive).

`C/C(=N/NC(=S)Nc1ccccc1)c1ccc2c(c1)OCO2`: the manual score was 0 (inactive).

On to `COc1ccc(C(=O)Nc2ccc(S(=O)(=O)NCc3ccco3)cc2)cc1OC`, for which the manual score is 0 (inactive).

On to `O=C(CSc1nc(-c2ccc(F)cc2)cs1)N1CCOCC1`, for which the manual score is 0 (inactive).

On to `CCCn1cc(NC(=O)c2cc(-c3ccccc3)on2)cn1`, for which the manual score was 1 (active).

On to `Cc1ccc(-n2c(CSc3nc(C)cc(C)n3)nnc2SCC(=O)NCc2ccco2)cc1`, for which the manual score was 0 (inactive).

Take `O=C(NCCSCc1ccco1)Nc1cccc(Cl)c1`: the manual score is 1 (active).

`CN(C(=S)NC(=O)c1ccccc1Br)C1CCCCC1`: the manual score is 1 (active).

`C=C(C)C1CC=C(C)/C(=N/NC(=S)Nc2ccccc2)C1` (stereo not given): the manual score is 0 (inactive).

For `CCc1sc(NC(=O)CN2CCOCC2)nc1-c1ccccc1`, the manual score was 0 (inactive).

Turning to `CC1CCN(c2ncccc2C(=O)O)CC1`, the manual score was 0 (inactive).

For the compound `CCN(CC)CC(O)COCCC12CC3CC(CC(C3)C1)C2` (stereo not given), the manual score was -1 (active).

On to `c1csc(CCNc2ncnc3sc4c(c23)CCC4)c1`, for which the manual score is -1 (active).

For the compound `Oc1[nH]c2ccccc2c1N=NC(=S)NCC1CCCO1` (stereo not given), the manual score was 0.5 (inactive).

As for `CC1CCCCC1NC(=S)Nc1ccc(SC(F)F)cc1` (stereo not given), the manual score was 1 (active).

Consider `CCOc1ccc(-c2nnc(NC(=O)c3ccc(OCC(C)C)c(OC)c3)o2)cc1`, for which the manual score is 1 (active).

Regarding `N#CC1=C(N)SC(N)=C(C#N)C1c1c(Cl)cccc1Cl`, the manual score was -1 (active).

With `O=c1c2cc(N3CCOCC3)ccc2[nH]c(=S)n1Cc1ccc(Cl)cc1`, the manual score is 0 (inactive).

Regarding `CCc1c(O)nc(SCC(=O)Nc2ccc(OC)cc2)n(C2CCCCC2)c1=O`, the manual score was 0 (inactive).

As for `S=C(Nc1ccccc1Cl)Nc1ccc(Cl)cc1Cl`, the manual score is 1 (active).

As to `CC(/C=N/n1c(-c2ccc(Cl)cc2)n[nH]c1=S)=C\c1ccco1`, the manual score is 0 (inactive).

Take `O=C(N/N=C(\c1ccccc1)c1cccnc1)C(O)(c1ccccc1)c1ccccc1`: the manual score was -1 (active).

Turning to `O=C1c2ccccc2NC(c2ccc(-c3ccc(Br)cc3)o2)N1O` (stereo not given), the manual score was 0.5 (inactive).

Regarding `CCc1ccc(/C=C/C(=O)C2C(=O)c3ccccc3C2=O)cc1`, the manual score is 1 (active).

As to `O=C(CN1C(=O)c2cccc3cccc(c23)C1=O)N1CCN(c2ccccn2)CC1`, the manual score was 3 (inactive).

On to `CC1CCCN(Cc2cccc(Oc3ccccc3)c2)C1` (stereo not given), for which the manual score is 0.5 (inactive).

With `CCOc1ccccc1Nc1nnc(Cc2ccccc2Cl)c(=O)[nH]1`, the manual score is 1 (active).

As for `CCN(CC)S(=O)(=O)c1csc(C(=O)NCc2ccccc2)c1`, the manual score was 0 (inactive).

Take `CC1CCN(c2ccc(NC(=S)NC(=O)c3ccco3)cc2)CC1`: the manual score is 0 (inactive).

On to `Cc1cccc(NC(=S)NNC(=O)c2sccc2C)c1`, for which the manual score was 1 (active).

In the case of `Cc1ccc(C)c(N2CCN(C(=O)CCCOc3cc(=O)n(C)c4ccccc34)CC2)c1`, the manual score was 0 (inactive).

As for `O=C(NC(=S)Nn1cnc2c(cnn2-c2ccccc2)c1=O)c1ccc(Oc2ccccc2)cc1`, the manual score is 0 (inactive).

As for `O=C(NC(=S)N1CCCc2ccccc21)c1ccccc1`, the manual score is 1 (active).

On to `O=C(NC(Nc1nc2ccc([N+](=O)[O-])cc2s1)(C(F)(F)F)C(F)(F)F)c1ccccc1Cl`, for which the manual score is 0 (inactive).

Consider `O=C1NC(=O)/C(=C\c2ccccc2Oc2ccc(F)c(F)c2)S1`, for which the manual score was 0 (inactive).

In the case of `CCOC(=O)c1c(NS(=O)(=O)c2ccc(Br)cc2)sc2c1CCC2`, the manual score was 1 (active).

On to `N#CC1=C(N)SC(N)=C(C#N)C1CCc1ccccc1`, for which the manual score is 0 (inactive).
